Results filed as inconclusive are left out. Entries that show only a call come without a potency. A number with no mark means an inactive call. Activity calls are given as the source filed them. The call rests on the fitted dose curve; in most records, active means well fitted activation curve with a large enough effect in the repeat runs; inconclusive means weak or mixed curves; inactive means flat fitted curve, though single readings scatter.

Consider 40 molecules from PubChem BioAssay (Tox21).
Potency means the concentration at half of the fitted maximal effect.

This experiment in a line: A CellTox Green Cytotoxicity Assay to monitor cytotoxicity in HepG2 cells - 24 hour (AID 1224878). Further: nearly all actives have a fitted effect of over 45% in size. The settings on record: CellTox Green fluorescence; series mostly up to 76.8 µM. The text has this: National Center for Advancing Translational Sciences [NCATS]
NIH Chemical Genomics Center [NCGC]
U.S. Environmental Protection Agency [EPA]
National Institutes of Environmental Health Sciences [NIEHS]
National Toxicology Program [NTP]
Cell-based models are critical for drug discovery. Determining the natural cytotoxic effects resulting from test compounds is an essential research activity. A CellTox Green Cytotoxicity Assay to monitor cytotoxicity in real time of continues cell culture during 40 hours of the compound treatment was used to screen Tox21 10K library compounds in HepG2 cells. CellTox Green Cytotoxicity Assay is a nonlytic, homogeneous, biofluorescent method to measure cytotoxicity in cell culture after experimental manipulation. The assay system uses a proprietary asymmetric cyanine dye that is excluded from viable cells but preferentially stains the dead cell's DNA. […] Viable cells produce no appreciable increases in fluorescence. Therefore, the fluorescence signal produced by the binding interaction with dead cell DNA is proportional to cytotoxicity.
The mixture of HepG2 cell suspension and reagents were dispensed at 600cells/6 ul/well in 1536-well tissue culture treated black solid bottom plates using a Multidrop dispenser. After the assay plates were incubated at a 37 C/5% CO2 incubator for 5 hours, 23 nL of compounds dissolved in DMSO, positive and negative controls was transferred to the assay plate by a pintool work station. The plates were incubated at 37 C for 40 hours. The fluorescence intensity were measured at 0h, 8h, 16h, 24h, 32h and 40h time points using ViewLux plate reader during compound treatment.
As for `N#Cc1ccc(C(c2ccc(C#N)cc2)n2cncn2)cc1`, the Potency entry is “inactive”.

As for `OCCN1CCN(CCO)CC1`, the Potency result was “inactive”.

Consider `OCCN(CCO)CCN(CCO)CCO`, for which the Potency entry was “inactive”.

Regarding `CC(C)CC(=O)OCc1ccccc1`, the Potency entry was “inactive”.

On to `O=c1[nH]c(=O)n([C@H]2C[C@H](O)[C@@H](CO)O2)cc1C(F)(F)F`, for which the Potency result was “inactive”.

Turning to `Cc1ccsc1C(=CCCN1CCC[C@@H](C(=O)O)C1)c1sccc1C`, the Potency result was “inactive”.

As for `Cc1c(N)cccc1N`, the Potency result is “inactive”.

As to `CNCCC(Oc1ccccc1OC)c1ccccc1` (stereo not given), the Potency result is “inactive”.

As for `CN1[C@@H]2CC[C@H]1CC(OC(=O)c1c[nH]c3ccccc13)C2` (stereo not given in full), the Potency entry is “inactive”.

Regarding `CC(=O)N(CC(O)CN(C(C)=O)c1c(I)c(C(=O)NCC(O)CO)c(I)c(C(=O)NCC(O)CO)c1I)c1c(I)c(C(=O)NCC(O)CO)c(I)c(C(=O)NCC(O)CO)c1I` (stereo not given), the Potency entry was “inactive”.

Regarding `CC1=C(O)C(=O)OC1C` (stereo not given), the Potency entry is “inactive”.

As to `C=CC1CO1` (stereo not given), the Potency result was “inactive”.

As to `COc1ccc(S(=O)(=O)Nc2nnc(CC(C)C)s2)cc1`, the Potency entry was “inactive”.

As for `CCCCCCCCCC#N`, the Potency entry was “inactive”.

For `CC1=CC(=O)CC(C)(C)C1=O`, the Potency entry was “inactive”.

Turning to `C[C@@H](N)C(=O)O`, the Potency entry was “inactive”.

Take `Cc1cc2nc(N)sc2cc1C`: the Potency result was “inactive”.

Consider `CCOC(=O)c1ccccc1O`, for which the Potency result is “inactive”.

Take `COC(=O)c1ccc2cc(C(=O)OC)ccc2c1`: the cytotoxicity is -14.4% [at 15.8 µM].

As to `CCN1CC(CCN2CCOCC2)C(c2ccccc2)(c2ccccc2)C1=O` (stereo not given), the Potency entry is “inactive”.

Regarding `COc1cc(Cl)ccc1Cl`, the Potency entry is “inactive”.

In the case of `CC(C)C(=O)OC/C=C/c1ccccc1`, the Potency entry was “inactive”.

Turning to `CC1(O)CSC(C)(O)CS1` (stereo not given), the Potency result was “inactive”.

`C[C@@H]1CN(c2c(F)c(F)c3c(=O)c(C(=O)O)cn(C4CC4)c3c2F)C[C@H](C)N1`: the cytotoxicity was -13.2% [at 15.8 µM].

`CC(C)O`: the Potency entry was “inactive”.

With `CC(=O)N[C@@H](CC(C)C)C(=O)O`, the Potency entry is “inactive”.

With `Cc1ccc(C=O)s1`, the Potency was 38.9 µM (active).

On to `O=C1Nc2ccc([N+](=O)[O-])cc2C1=O`, for which the Potency entry was “inactive”.

With `CCOc1ccc(NS(=O)(=O)c2ccc(N)cc2)nn1`, the Potency result was “inactive”.

Turning to `COC(=O)c1ccc(OC)cc1`, the Potency entry was “inactive”.

Take `CC(=O)OC(C)OC(C)=O`: the Potency entry was “inactive”.

Regarding `OCc1ccccc1O`, the Potency result is “inactive”.

Take `O=c1[nH]cnc2c1ncn2[C@@H]1O[C@H](CO)[C@@H](O)[C@H]1O`: the Potency result was “inactive”.

As to `C[C@]12CCC(=O)C=C1CC[C@@H]1[C@@H]2CC[C@@]2(C)[C@H]1CC[C@]2(O)C(=O)CO`, the Potency entry is “inactive”.

As for `CN(C)C(=O)NC1(c2ccccc2)CCN(CCC[C@]2(c3ccc(Cl)c(Cl)c3)CCCN(C(=O)c3ccccc3)C2)CC1`, the cytotoxicity was 19.6% [at 15.8 µM].

On to `Oc1ccccc1F`, for which the Potency result is “inactive”.

Consider `O=S(=O)(O)C(F)(F)F`, for which the Potency entry is “inactive”.

For the molecule `CC(C)C(=O)OCC(C)(C)C(O)C(C)C` (stereo not given), the Potency entry was “inactive”.

`NC/C=C/C(=O)O`: the Potency entry is “inactive”.

As for `C=Cc1ccccc1`, the Potency result is “inactive”.
